Compound activity (PubChem BioAssay)
Shown are actives, neighbours in structure and some others; about 4.7% of the full set was active somewhere.
S2 tox – Viability Counterscreen for Primary qHTS for Inhibitors of ATXN expression; S2 cells (HEK-293 line with an ATXN2-luciferase reporter) viability, CellTiter-Fluor protease fluorescence, 24 h; Potency, µM (highest dose often 56.7 µM), most hits filed as cytotoxic; 0.49% of 400,000 active; AID 651635, 2014; note: nearly all actives have a fitted effect of over 40% in size
D3 ag – qHTS of D3 Dopamine Receptor Agonist: qHTS; D3R DiscoveRx beta-arrestin cells, luminescence, 90 min; max activation, %; D(3) dopamine receptor (Homo sapiens), P35462; AID 652048, 2013; 0.58% of 410,000 active; in the data active = max activation above about 30%
Target sequence (P35462 whole entry, looked up): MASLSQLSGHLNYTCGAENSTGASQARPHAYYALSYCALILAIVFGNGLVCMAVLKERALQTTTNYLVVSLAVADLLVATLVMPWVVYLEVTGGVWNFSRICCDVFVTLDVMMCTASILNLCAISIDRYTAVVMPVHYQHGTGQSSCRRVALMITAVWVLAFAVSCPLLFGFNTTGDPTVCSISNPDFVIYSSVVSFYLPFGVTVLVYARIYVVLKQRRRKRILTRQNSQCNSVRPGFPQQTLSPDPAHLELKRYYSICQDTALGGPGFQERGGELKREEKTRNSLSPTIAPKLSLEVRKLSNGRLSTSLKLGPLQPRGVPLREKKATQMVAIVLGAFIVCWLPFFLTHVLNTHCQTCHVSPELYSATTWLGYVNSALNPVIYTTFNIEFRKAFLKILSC
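Agonist-mode cell screen: cells plated at 1500/well and incubated overnight at 37 °C, then exposed to library compounds for 90 min at 37 °C. Detection reagent was added for 30–60 min at room temperature, and luminescence was read.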
DRD3 antagonist – qHTS of D3 Dopamine Receptor Antagonist: qHTS. D(3) dopamine receptor (Homo sapiens), P35462. D3R cells, DiscoveRx beta-arrestin luminescence, antagonist mode; stronger effect = lower value. max response, negative = inhibition, %. 2.5% of 360,000 active. AID 652054, 2013; in the data active = max response below about -50%; inconclusive = no clear call, values can overlap the other calls
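Cells plated overnight at 1500 cells/well, then exposed to library compounds with dopamine controls for 90 minutes at 37 degrees C. DiscoveRx reagent added for 30–60 minutes at room temperature; luminescence read, quantitative HTS format.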
ATXN2 expr inh – Primary qHTS for Inhibitors of ATXN expression; HEK-293 ATXN2-luciferase reporter, luminescence, 24 h; Potency, µM (doses to about 57 µM), usual class: inhibitors; 0.72% of 360,000 active; note: nearly all actives have a fitted effect of over 55% in size
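ATXN2-luciferase reporter cells (luciferase flanked by upstream and downstream ATXN2 gene portions) were treated 24 h at 37 °C with compounds at up to 57 uM. SteadyGlo luminescence gave expression; GF-AFC fluorescence gave viability.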
HepG2 viability – qHTS for Inhibitors of TGF-b: Cytotox Counterscreen; HepG2 CAGA-GFP viability, ATP luminescence, 18 h; Potency, µM (series often up to 46.1 µM), usual class: cytotoxic; 0.76% of 410,000 active
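CellTiter-Glo luminescence gave cytotoxicity after 18 hours at 37 degrees C. The cells were HepG2 CAGA-GFP in 1% FBS DMEM, stimulated with 500 pg/mL TGF-beta after compound addition. %Activity was normalised to no-cell wells (complete cell-killing) and DMSO (no toxicity), and curves were fitted and classified.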
TGFb SMAD3 inh – qHTS for Inhibitors of TGF-b; HepG2 CAGA-GFP TGF-b/SMAD3 reporter, GFP fluorescence, 18 h; TGF-beta stimulated, 500 pg/mL final; Potency, µM (highest dose often 46.1 µM), most hits filed as inhibitors; 1.2% of 410,000 active; AID 588855, 2011; note: nearly all actives have a fitted effect of over 65% in size
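Cell-based qHTS in HEPG2 carrying a CAGA-GFP Smad reporter; compounds added before 500 pg/mL final TGF-beta, 18 h incubation at 37 degrees C, GFP fluorescence quantified per cell by imaging cytometry.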
A number is an active result; 0 = inactive; ? = inconclusive; - = no result shown; ! = not active in a repeat. Unless noted, calls come from the whole dose curve; as a rule, active = well fitted curve in the direction sought with a large enough effect; inconclusive = small, poorly fitted or top-dose-only effect, or another doubt; inactive = no such curve, though single readings can be large; an effect the other way counts as inactive or inconclusive.

SMILES	S2 tox	D3 ag	DRD3 antagonist	ATXN2 expr inh	HepG2 viability	TGFb SMAD3 inh
COc1cccc(-c2cc3c(c(OC)c2)OCCN(Cc2ccccc2O)C3)n1	0	-	-	-	-	-
O=C(CN(C(=O)CCC(=O)Nc1ccccn1)c1cccc(F)c1)NCc1ccc(F)cc1	0	31.7	0	0	0	0
Cc1ccc(C(=O)Nc2ccccc2C(=O)O)cc1S(=O)(=O)Nc1ccc(Br)cc1	0	34	0	0	0	?
O=C(CSc1nc2ccccc2[nH]1)N1CCCCC1	0	0	-96	0	0	0
O=C(NCC(c1ccc(Cl)cc1)N1CCCCC1)c1ccc(F)cc1 (stereo unspecified)	?	0	-	0	0	0
Cc1nc2ccc(C(=O)N3CCOc4ccc(CN5CCOCC5)cc4C3)cc2nc1C	0	-	-	-	-	-
COc1ccc(/C=C/C(=O)Nc2ccc(C)c(S(=O)(=O)N3CCOCC3)c2)cc1	?	0	0	22µM	0	0
O=C(Oc1c(Cl)cc(Cl)c2cccnc12)c1cccc([N+](=O)[O-])c1	0	0	-94	20µM	0	?
CC1CCN(S(=O)(=O)c2ccc3c(c2)N(CC(=O)NCCCN2CCCC(C)C2)C(=O)CO3)CC1 (stereo unspecified)	0	0	-89	0	0	0
CCc1ccc2occ(CC(=O)Nc3c(C(=O)c4ccc(C)cc4)oc4ccccc34)c2c1	0	0	-	0	0	0
COc1cc(-c2ccc(-[n+]3nc(-c4ccccc4)nn3-c3ccc([N+](=O)[O-])cc3)c(OC)c2)ccc1-[n+]1nc(-c2ccccc2)nn1-c1ccc([N+](=O)[O-])cc1	-	0	-	-	-	-
COc1ccc(C(CNC(=O)CNC(=O)c2cccc(C)c2)N2CCCCC2)cc1 (stereo unspecified)	0	0	-52	0	0	0
CCc1ccc(NC(=S)NC2CC3CCCC(C2)N3Cc2cccs2)cc1 (stereo unspecified)	0	0	-70	0	0	0
COc1cc(-c2nc(-c3ccc(NC(=O)c4ccc(Br)o4)cc3)no2)cc(OC)c1OC	?	105	0	0	0	0
O=C(Nc1cccnc1)c1ccc(CN2CCc3ccccc3C2)cc1	0	0	-74	0	0	0
Cc1ccc(C(O)(C(=O)NN(C(=O)c2ccccc2)c2ccccc2)c2ccc(C)cc2)cc1	0	0	0	0	0	0
COCCNC(=O)c1cnn2c(C(F)F)cc(-c3ccccc3)nc12	0	0	0	0	0	0
O=S(=O)(c1ccc(Cl)s1)N1CCN(CCc2ccccc2)CC1	0	0	0	0	0	0
CCc1cc2c(-c3ccccc3)cc(=O)oc2cc1OC(C)C(=O)NCC1CCC(C(=O)O)CC1 (stereo unspecified)	?	43.6	0	0	0	0
C(=C\c1ccccc1)/CN1CCN(c2ncnc3c2oc2ccccc23)CC1	?	39.6	0	0	0	?
Cc1ccc(Cn2c(C(=O)NCCCN3CCOCC3)cc3sccc32)cc1	0	0	-51	0	0	0
COc1ccc(C(=O)NCCN2Cc3ccccc3OC(c3ccsc3)C2)c(OC)n1 (stereo unspecified)	0	-	-	-	-	-
COC(=O)CCCCC(CCSS/C(CCO)=C(\C)N(C=O)Cc1cnc(C)nc1N)SC(C)=O (stereo unspecified)	0	-	-	0	-	-
CN(C)C(=O)CCSC(SCCC(=O)O)c1cccc(/C=C/c2ccc3ccc(Cl)cc3n2)c1 (stereo unspecified)	-	0	-	-	-	-
Cc1ccc(S(=O)(=O)Nc2ccc3c(c2)nc2n3CCN(Cc3ccccc3)C2)cc1	0	0	-51.3	?	0	0
O=C(Cn1c(C(=O)NCCCN2CCOCC2)cc2sccc21)c1ccccc1	?	0	?	0	0	0
